The list is not random: actives were taken first. Their share in the collection is about 5.9%.
TGFb inhibitor: qHTS for Inhibitors of TGF-b | hit rate 1.2% among 410,000 | Potency, µM (titrated, usually from 46.1 µM), most hits filed as inhibitors | AID 588855, 2011 | HepG2 CAGA-GFP TGF-b/SMAD3 reporter, GFP fluorescence, 18 h; TGF-beta stimulated, 500 pg/mL final; also: nearly all actives have a fitted effect of over 65% in size
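HEPG2 CAGA-GFP, 1000 cells/well; 2 h settle, 37 C; cpd via pin tool; TGF-b 500 pg/mL final; 18 h, 37 C; GFP imaging ex488/em500-530; %Activity normalised to -TGF-b and +DMSO controls; CRC fit, curve class.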
S2 tox: Viability Counterscreen for Primary qHTS for Inhibitors of ATXN expression. S2 cells (HEK-293 line with an ATXN2-luciferase reporter) viability, CellTiter-Fluor protease fluorescence, 24 h. Potency, µM (titrated, usually from 56.7 µM), hits mostly cytotoxic. hit rate 0.49% among 400,000. AID 651635, 2014; also: nearly all actives have a fitted effect of over 40% in size
HepG2 tox: qHTS for Inhibitors of TGF-b: Cytotox Counterscreen | HepG2 CAGA-GFP viability, ATP luminescence, 18 h | Potency, µM (doses to about 46.1 µM), most hits filed as cytotoxic | hit rate 0.76% among 410,000 | AID 588856, 2011
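HepG2 CAGA-GFP cells (1000/well, DMEM with 1% FBS) received compound, then TGF-beta at 500 pg/mL final, and were incubated 18 hours at 37 degrees C. Viability was read by CellTiter-Glo luminescence. Media-only wells were set as complete cell-killing and DMSO as no toxicity.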
KB-V1 MDR tox: qHTS assay for MDR1-selective chemotherapeutics: Primary screen using the drug-selected MDR subline cells KB-V1. KB-V1 MDR cells viability, CellTiter-Glo, 72 h. Potency, µM (titrated, usually from 46.1 µM), actives largely listed as cytotoxic. hit rate 3.4% among 400,000. AID 1347076, 2019; also: nearly all actives have a fitted effect of over 60% in size
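KB-V1, DMEM (no phenol red) + 10% FBS; cpd pin-transferred, titration series; 72 h, 37 degrees C; CellTiter-Glo, luminescence. Data normalized, curve-fit.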
ATXN2 expr inh: Primary qHTS for Inhibitors of ATXN expression | HEK-293 ATXN2-luciferase reporter, luminescence, 24 h | Potency, µM (titrated, usually from 57 µM), usual class: inhibitors | hit rate 0.72% among 360,000; also: nearly all actives have a fitted effect of over 55% in size
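qHTS (up to 57 uM final) was run with 24 h compound exposure of reporter cells at 37 °C. Each well was multiplexed: SteadyGlo luminescence measured ATXN2-luciferase expression after a fluorogenic Gly-Phe-AFC viability readout (25 uM final).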
KB-3-1 tox: qHTS assay for MDR1-selective chemotherapeutics: Primary screen using the parental adenocarcinoma cell KB-3-1; AID 1347075, 2019; KB-3-1 viability, CellTiter-Glo ATP luminescence, 72 h; hit rate 1.4% among 400,000; Potency, µM (top dose mostly 46.1 µM), hits mostly cytotoxic; also: nearly all actives have a fitted effect of over 60% in size
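Cytotoxicity in the drug-sensitive parental line KB-3-1 was scored as loss of CellTiter-Glo luminescence following 72 h incubation with compound. Values come from curve fitting of normalized concentration-response data.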
A number is an active result; – = inactive; ? = inconclusive; · = not tested or not shown; ! = not confirmed by another sample. Calls follow the shape of the dose curve; as a rule, active = well fitted curve in the direction sought with a large enough effect; inconclusive = small, poorly fitted or top-dose-only effect, or another doubt; inactive = no such curve, though single readings can be large; an effect the other way counts as inactive or inconclusive.

SMILES | TGFb inhibitor | S2 tox | HepG2 tox | KB-V1 MDR tox | ATXN2 expr inh | KB-3-1 tox
CN1CCN(c2nc(Nc3ccc(F)cc3)nc(Nc3ccc(F)cc3)n2)CC1 | ? | ? | 13µM | – | 25µM | –
COc1ccc(-c2csc(N(CCCN(C)C)C(=O)c3ccccc3C)n2)cc1 | ? | – | 10µM | – | ? | –
CCN(CC)c1ccc(NS(=O)(=O)c2cc3[nH]c(=O)c(=O)[nH]c3cc2C)c(C)c1 | – | – | – | ? | – | –
CCCCC(=O)/C=C/n1c(=S)oc2ccccc21 | 5.01µM | ? | – | ? | ? | ?
O=C(Nc1c(Cl)ccc2nsnc12)c1ccc(Br)o1 | – | – | – | – | · | –
Cc1ccc2cc(C#N)c(SCC(=O)N3CCCc4ccccc43)nc2c1 | – | – | – | – | – | –
O=C(CCl)Nc1cccc(Oc2ccccc2)c1 | 8.91µM | · | – | ? | 9.47µM | ?
Cc1[nH]c2ccccc2c1/C=C/c1cc[n+](C)cc1 | – | – | – | – | – | 10.3µM
O=C(C1CN(C(=O)c2cc3cc(Cl)ccc3o2)c2ccccc2O1)N1CCCCC1 (stereo not drawn) | ? | – | – | 21µM | – | ?
COc1ccc(-c2csc(N(CCCN(C)C)C(=O)c3ccccc3Cl)n2)cc1 | ? | – | – | ? | ? | 16.4µM
CCN1/C(=C/c2ccc3cc(C)ccc3[n+]2CC)Sc2cc(C)ccc21 | – | · | – | – | ? | ?
O=C(NCCCc1nc2ccccc2n1Cc1ccccc1)C1CCCCC1 | ? | ? | – | – | ? | –
S=C(NC1CCCCC1)N(CCc1nc2ccccc2[nH]1)C1CCCC1 | – | – | – | 16µM | – | ?
C#CCNC(=O)C[C@@H]1C[C@@]2(C(=O)OC)CCCCC=C2N(CCc2ccc(OC)c(OC)c2)C1=O | · | · | · | ? | · | –
CNC[C@H](Cc1ccccc1)NC[C@@H](Cc1cccc2ccccc12)NCCc1ccc(C)cc1 | ? | ? | 18µM | ? | ? | 7.3µM
COc1cc2c(cc1OC)C(c1cccs1)N(C(=O)c1cccnc1)CC2 (stereo not drawn) | – | ? | – | ? | – | 5.8µM
Cc1nc2sccn2c1CN1Cc2ccccc2OC(c2ccccc2F)C1 (stereo not drawn) | · | – | · | · | · | ·
O=C(/C=C/c1c(F)c(F)c(F)c(F)c1F)Nc1cccc([S+](=O)([O-])Nc2ccccc2F)c1 | · | · | · | – | · | –
COc1ccc(Cl)cc1NC(=O)CN(C)C(=O)CN1C(=O)NC(C)(c2ccc3ccccc3c2)C1=O (stereo not drawn) | ? | – | – | ? | – | 10.3µM
Cc1cccc(C(=O)N2CCCC(Nc3ccc(C)c(C)c3)C2)n1 (stereo not drawn) | – | – | – | – | – | –
CCOC(=O)C(C)Oc1cccc2c(=O)n(CC(=O)NCc3ccc4c(c3)OCO4)ccc12 (stereo not drawn) | ? | – | – | 7.31µM | – | 6.51µM
CC(C)(C)c1ccc(C(=O)Nc2ccc(CC(=O)O)cc2)o1 | – | – | – | – | 0.398µM | –
CC(=O)Nc1ccc(N2C(=O)CSC2c2c(F)cccc2Cl)cc1 (stereo not drawn) | – | · | – | – | · | ?
CCOC(=O)C(=NCC1CCCO1)NNc1ccccc1Cl (stereo not drawn) | – | – | 1.26µM | – | – | –
COc1ccccc1S(=O)(=O)Cc1ccc(C(=O)NC2CC2)o1 | – | – | – | ? | – | –
SMILES | TGFb inhibitor | S2 tox | HepG2 tox | KB-V1 MDR tox | ATXN2 expr inh | KB-3-1 tox
Cc1nc(CC(=O)Nc2ccc(C)c(C)c2)cs1 | – | · | – | · | · | ·
COc1ccc(N(Cc2cccs2)C(=O)COc2cccc(Cl)c2)cc1 | ? | · | – | – | · | –
Cc1cccc(N=C2NN=C(c3ccc4c(c3)OCCO4)CS2)c1 | – | – | – | – | – | –
Cc1ccc(NC(=O)c2cccc(N3C(=O)C4C5CCC(C5)C4C3=O)c2)c(C)c1 (stereo not drawn) | – | ? | – | 4.1µM | – | –
CC(=O)C1(C)CCC2C3C=C(C)C4=CC(=O)CCC4(C)C3CCC21C (stereo not drawn) | – | – | – | 4.6µM | – | ?
CC(=O)NCC(=O)N1[C@H]2CC[C@H]1c1cc(Nc3ncc(C(F)(F)F)c(NC4CCC4)n3)ccc12 | · | · | · | · | 4.9µM | ·
COC(CNC(=O)c1ccc(N2CCc3ccccc32)c([N+](=O)[O-])c1)OC | – | – | – | 15µM | – | ?
Cc1ccc(OCC(O)CNCc2ccccc2)cc1C (stereo not drawn) | – | – | – | – | – | –
Cc1ccc2nc(-c3cccc(NC(=O)c4cccc5ccccc45)c3)oc2c1 | – | – | – | – | – | –
COc1ccc(CN(C(=O)c2snc(C(N)=O)c2N)C(C(=O)NC(C)(C)C)c2ccco2)cc1 (stereo not drawn) | – | – | – | – | – | –
C[C@@H]1[C@H](C)CC[C@]2(C(=O)O)CC[C@]3(C)C(=CC[C@@H]4[C@@]5(C)CC[C@H](O)C(C)(C)[C@H]5CC[C@]43C)[C@@H]12 | · | · | · | · | 55.9µM | ·
Nc1nc2n[nH]nc2c(=O)[nH]1 | ? | ? | – | ? | – | 1.5µM!
COCCNc1nc(NCCOc2ccccc2Cl)c2sc(-c3ccccc3)cc2n1 | ? | ? | 14.1µM | – | – | –
COc1ccc(-c2c(C)nc(N)nc2-c2ccc(OCc3ccc(C)cc3)cc2O)cc1OC | ? | – | – | 2.3µM | – | –
COc1ccc(CNC(=O)c2ccc(NC(=O)N3CCSc4ncccc43)cc2)cc1OC | – | · | – | ? | · | –
CCCNC(=O)c1ccc(-n2c(-c3ccccc3)cc3c2CCCCC3)cc1 | – | · | – | · | · | ·
COc1ccc(N(CC(=O)Nc2cc(C)ccc2OC)S(=O)(=O)c2c(C)noc2C)cc1 | ? | – | – | 9.2µM | – | ?
Cc1ccc(NC(=O)C(CC(C)C)NS(=O)(=O)c2ccc3c(c2)oc(=O)n3C)c(C)c1 (stereo not drawn) | – | – | – | – | – | –
Cc1ccc(NS(=O)(=O)c2cc3c(cc2C)OCC(=O)N3)cc1C | · | · | · | ? | · | –
CCCCCCCCN1C(=O)[C@H](CC(=O)NCC23CC4CC(CC(C4)C2)C3)C[C@@]2(C(=O)OCC)CCCC=C12 | · | – | · | – | – | 16µM
